BCLXL inh = inhibitors of human Bcl-xL. GST-Bcl-xL / FITC-Bim BH3 peptide fluorescence polarization. inhibition, % at 10.9 µM. 320,000 compounds, 0.7% hits. Q07817;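 active = inhibition above the mean of all tested compounds plus 3 SD, cutoff set per campaign, cut at about 30% in these data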;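 also: 0% = DMSO wells and 100% = unlabeled Bim-BH3 peptide competitor; inhibitors lower millipolarization by displacing the labeled peptide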
eLon inh = inhibits E. coli Lon protease; P0A9M0; purified E. coli Lon protease, fluorescence polarization; inhibition, % at 7.94 µM; 360,000 compounds, 0.42% hits; AID 602123; in the data active = inhibition above about 13%, passing the limit was not always enough;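 also: 0% = enzyme with probe and DMSO and 100% = no enzyme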
EBV gp42 inh = EBV gp42 inhibition | Fluorescence polarization binding assay, mP read-out | inhibition, % (tested at 21.74 µM) | 220,000 compounds, 0.42% hits; in the data active = inhibition above about 50%
GLD-1 TGE inh = GLD-1-TGE RNA interaction inhibition (C. elegans). purified GLD-1 + fluorescein TGE RNA, fluorescence polarization. inhibition, % at 5.96 µM. 320,000 compounds, 0.44% hits. AID 2280;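 active = percent inhibition above a per-plate cutoff, the plate mean of test compounds plus 3 SD, cut at about 30% in these data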;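 also: 0% = DMSO wells with GLD-1 and probe and 100% = wells lacking GLD-1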
Target sequence (Q17339 whole entry, looked up): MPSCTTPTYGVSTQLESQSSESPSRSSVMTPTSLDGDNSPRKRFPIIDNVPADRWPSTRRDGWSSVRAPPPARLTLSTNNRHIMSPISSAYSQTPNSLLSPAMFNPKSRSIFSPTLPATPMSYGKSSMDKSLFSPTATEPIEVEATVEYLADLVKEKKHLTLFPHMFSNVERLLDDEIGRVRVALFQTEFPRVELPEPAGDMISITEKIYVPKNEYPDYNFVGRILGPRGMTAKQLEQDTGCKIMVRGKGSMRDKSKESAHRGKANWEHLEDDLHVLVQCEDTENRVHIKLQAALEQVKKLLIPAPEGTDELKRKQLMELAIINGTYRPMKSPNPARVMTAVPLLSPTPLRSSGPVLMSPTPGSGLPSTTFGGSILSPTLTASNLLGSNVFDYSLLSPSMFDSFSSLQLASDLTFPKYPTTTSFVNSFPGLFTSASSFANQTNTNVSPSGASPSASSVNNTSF
MEX-5 binding = C. elegans MEX-5 TCR-2 RNA binding activity. Q9XUB2. MEX-5/FITC-TCR2 RNA binding, fluorescence polarization; stronger effect = lower value. activity score (negative = inhibition of binding), % at 10 µM. 300,000 compounds, 0.38% hits;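 active = inhibition past about -25% in most replicates, and total fluorescence under double the plate's negative control median, limit read from the data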;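 also: 0% = DMSO and -100% = 5 µM competing unlabeled TCR2 RNA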
MCL1 BIM primary = MCL1-BIM-BH3 interaction inhibition (human); GST-MCL1 / FITC-Bim-BH3 fluorescence polarization; inhibition, % at 10.9 µM; 320,000 compounds, 0.68% hits; AID 2057;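 active = inhibition above the mean inhibition of all tested compounds plus 3 SD, set per campaign, cut at about 40% in these data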;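 also: 0% = DMSO wells and 100% = unlabeled Bim-BH3 peptide control; higher means more loss of mP so more displacement of Bim peptide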
* marks the source's active call; other numbers are inactive results; ? = inconclusive; nt = no result given. In the library only some 1.5% were active in any assay of this set; here they are far more common.

SMILES	BCLXL inh	eLon inh	EBV gp42 inh	GLD-1 TGE inh	MEX-5 binding	MCL1 BIM primary
COc1cccc(C(=O)NNC2=CC(=O)CC(C)(C)C2)c1	2	1	-19	26	-3	7
O=C(CNC(=O)Cc1ccccc1)N=Nc1c(O)[nH]c2ccccc12	4	-1	nt	-3	-4	-4
COc1ccc(S(=O)(=O)NCCC(=O)OCC(=O)NC2CC2)cc1	nt	4	nt	4	nt	nt
COc1ccccc1C(=O)Nc1ccnn1C1CCN(C2CCSCC2)CC1	42*	-1	nt	20	-3	42*
N#Cc1c(OCC(=O)c2ccccc2)nc2c(c1-c1ccco1)CCc1ccccc1-2	34*	-4	-24	13	2	35
CC(C)Nc1nc(Cl)nc(N(C#N)CN2C(=O)c3ccccc3S2(=O)=O)n1	-4	-1	52*	4	-4	-13
COc1cc(C)c(CNc2cccc(C)c2)cc1C	8	-4	-6	-2	4	1
CC(C)CCN1CCN(Cc2ccsc2)CC1CCO (stereo not drawn)	2	-8	-9	-2	-1	6
CC1(OC(=O)C2CCCC2)C(=O)C=C2C=C(c3ccsc3)N(Cc3ccco3)C=C2C1=O (stereo not drawn)	34*	-4	-3	12	-3	38
CC(=O)Nc1cccc(-c2ccnc3c2CC(C)(C(=O)NCc2ccc(F)c(F)c2)O3)c1 (stereo not drawn)	nt	-12	nt	nt	nt	nt
Cc1ccc(S(=O)(=O)Nc2nc3ccccc3nc2NCc2ccco2)cc1C	9	-6	13	6	-2	8
COc1ccc(OC)c(C2CC(=O)N3CN(c4ccccc4)CSC3=C2C#N)c1 (stereo not drawn)	-25	-9	-11	-2	6	-13
C=CCN(c1ccc(C(=O)Nc2cccc([N+](=O)[O-])c2)cc1)S(C)(=O)=O	1	0	-15	-8	0	4
COc1ccc(C)cc1NC(=O)c1sc2ncn(CC(=O)N3CCCCC3)c(=O)c2c1C	5	-2	nt	1	-3	2
COC(=O)CCC(=O)OC1(C)C(=O)C=C2C=C(C3CC3)N(Cc3ccco3)C=C2C1=O (stereo not drawn)	37*	12	26	15	-13	42*
COC(=O)/C=C1\C(=O)N(c2nc3ccccc3s2)C(=S)N1c1ccc(F)cc1	-4	-2	-25	2	-30*	-1
O=C(c1cc(COc2ccc(F)cc2F)on1)N1CC2C[C@@H]3CC1C[C@H](C2)C3	0	-7	nt	1	-1	-2
C=CCNC(=O)c1cccc2c1C(=O)c1ccc(N3CCCC3)cc1S2(=O)=O	nt	-35	nt	43*	nt	nt
COC(=O)CCC(=O)OC1(C)C(=O)C=C2C=C(C3CC3)N(c3cccc(C#N)c3)C=C2C1=O (stereo not drawn)	47*	14	14	31	-17	43*
COc1ccc(C(=O)Nc2cccc(C)n2)cc1S(=O)(=O)N1CCCc2ccccc21	nt	-2	nt	nt	nt	nt
COC(=O)C(Cc1ccc(O)cc1)NC(=O)C(C)NC(=O)c1ccc(C(C)(C)C)cc1 (stereo not drawn)	5	-9	nt	8	1	6
COC(=O)C1=C(C)N(Cc2ccccc2)C(=NCC(C)C)N[C@H]1c1ccccc1	44*	nt	nt	31*	?	31
COc1cc(/C=C2\N=C(c3ccccc3)OC2=O)ccc1OCc1c(C)no[n+]1[O-]	-1	-2	24	8	-1	7
COc1cc(CCC(=O)N2CCN(c3ncccn3)CC2)cc(OC)c1OC	5	0	86*	2	1	0
CCOC(=O)[C@]12CCCC=C1N(Cc1ccc3c(c1)OCO3)C(=O)[C@H](CC(=O)N1CCOCC1)C2	nt	-1	nt	nt	nt	nt
SMILES	BCLXL inh	eLon inh	EBV gp42 inh	GLD-1 TGE inh	MEX-5 binding	MCL1 BIM primary
Cc1ccc(Cl)c2c(N=Nc3ccccc3)c(O)[nH]c12	nt	1	nt	nt	-43*	nt
O=C(CC1C(=O)NCCN1Cc1ccccn1)NCCc1ccccc1F (stereo not drawn)	30*	13	nt	21	-1	34
COc1ccccc1NC(=O)Cn1cncc1-c1ccc([N+](=O)[O-])cc1	-1	2	-17	2	-1	2
Cc1ccc2nc(SCC(=O)N3CCC(Cc4ccccc4)CC3)nc(=O)n2c1	-2	-11	nt	7	-5	2
O=C(O)C1Nc2c(O)cccc2C2C=CCC12 (stereo not drawn)	62*	9	108*	3	nt	90*
Nc1nc2c(Cl)ccc(Cl)c2s1	5	-2	-4	-1	1	8
COc1cccc(C(=O)Nc2ccc(Oc3cccc(C(F)(F)F)c3)nc2)c1	7	3	0	0	-1	-2
COc1ccc(NC(=O)CNc2ccc(OC)c(S(=O)(=O)N3CCOCC3)c2)cc1	nt	-9	nt	nt	nt	nt
CCSc1cc(N2CCCC2)nc(-c2ccccc2Cl)n1	1	3	60*	1	-1	-7
O=C(NCC1CCCO1)c1cc(C(=O)c2ccc(Cl)cc2Cl)c[nH]1 (stereo not drawn)	4	-4	-13	-10	3	-1
CCN(CC)S(=O)(=O)c1ccc(N2CC(C(=O)N3Cc4ccccc4CC3C(N)=O)CC2=O)cc1 (stereo not drawn)	nt	3	nt	4	nt	nt
O=C(NCC1CCCO1)c1nn2c(C(F)(F)F)cc(-c3cc(Br)cs3)nc2c1Br (stereo not drawn)	7	-2	nt	-3	-53*	-1
CCCCN1C(=O)C2Cc3c([nH]c4ccccc34)CN2C1=S (stereo not drawn)	-10	-67	52*	45*	-28*	-17
NC(=O)C1CCN(C(c2ccccc2F)c2nnnn2Cc2ccco2)CC1 (stereo not drawn)	8	1	-9	8	-1	3
Cc1cccc(C2Nc3ccccc3C(=O)N2NC(=O)c2ccc([N+](=O)[O-])cc2)n1 (stereo not drawn)	4	0	-18	10	-54*	-4
C(=N\N1CCOCC1)/c1nc(-c2ccccc2)n2ccccc12	1	-3	62*	6	1	-3
CC(=O)OCCCNc1cc(Sc2nc3ccccc3s2)c2nonc2c1[N+](=O)[O-]	16	-18	78*	0	-10	15
OCCNc1c2ccccc2nc2c(F)c(F)c(F)c(F)c12	30*	1	29	16	-4	32
O=C1N=c2ccc(Br)cc2=C1c1sc(=O)[nH]c1O	20	nt	nt	2	-26*	19
CCOC(=O)C1CCN(C(=O)C2CCN(c3ncnc4c3nc3n4CCCCC3)CC2)CC1	4	4	nt	9	-2	4
Nc1nc2nonc2nc1N1CCCCC1	34*	1	0	9	-4	25
O=c1oc2ccccc2nc1/C=C(\O)c1ccc(Br)cc1	-5	9	64*	0	-1	-5
CN1C2C=C3C(C#N)=C(N)C(C#N)(C#N)[C@@H](c4ccsc4)[C@@H]3C1CC2 (stereo partly drawn)	22	nt	-4	12	-4	30
O=C1c2ccccc2C(=O)N1c1cccc(-c2csc(Nc3ccc4c(c3)OCO4)n2)c1	27	nt	5	11	nt	53*

Screening results: PubChem, several laboratories
